Only some compounds are listed: those with a hit (about 4.1% of all), similar ones and a draw of the others.
hgDAF-12 ag: agonists of H. glycines DAF-12 nuclear receptor; AID 687014; actives 1.8% (n = 370,000); HEK293 GAL4-hgDAF12 UAS-luciferase reporter, agonist luminescence; normalized to butyrate control; activation, % at 6.8 µM;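 active = activation above a cutoff set at the mean of all screened compounds plus 3 SD, cut at about 10% in these data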;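 note: 0% = DMSO wells and 100% = sodium butyrate wells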
hcDAF12 agonist: activators of H. contortus DAF-12 nuclear receptor | activation, % at 6.8 µM | HEK293 hcDAF-12 lit1-tk-luc reporter, luminescence; 0% DMSO, 100% Δ7-dafachronic acid | AID 652067 | actives 1.4% (n = 370,000);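 active = activation above the mean of all tested compounds plus 3 SD, cut at about 5.5% in these data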;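 note: 100% = response to 3 µM Δ7-dafachronic acid high control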
DAX1 inh-1: inhibits human nuclear receptor DAX1. P51843. HEK293 Gal4-DAX1 luciferase reporter, luminescence. inhibition, % at 6.75 µM. actives 0.99% (n = 340,000). AID 504766;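 active = inhibition above the mean over all tested compounds plus 3 SD, cut at about 4.2% in these data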;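 note: 0% = DAX1-transfected cells with DMSO and 100% = empty-vector control cells with DMSO; inhibition shows as a rise in luminescence from relieved DAX1 repression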
DAX1 inh-2: inhibitors of DAX1 repression of SF-1 activated StAR promoter. actives 1.1% (n = 370,000). HEK293T StAR-luciferase reporter, SF-1/DAX-1 repression relief. inhibition, % at 6.8 µM;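 active = inhibition above the mean over all tested compounds plus 3 SD, cut at about 3.6% in these data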;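 note: 0% = DAX-1 cells with DMSO and 100% = cells lacking DAX-1 with DMSO; higher inhibition means more luminescence from relief of DAX-1 repression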
ssDAF12 agonist: activators of S. stercoralis DAF-12 nuclear receptor | HEK293 ssDAF-12/GRIP1 lit1-tk-luc reporter, luminescence; % of 3 µM dafachronic acid response | activation, % at 6.8 µM | AID 652126 | actives 1% (n = 370,000);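 active = activation above the mean over all tested compounds plus 3 SD, cut at about 0.9% in these data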;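 note: 0% = DMSO-only wells and 100% = 3 µM delta7-dafachronic acid wells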
LXRb hcDAF ctr: counter-screen for hcDAF-12 agonists: agonists of human LXR-beta; AID 743027; shares compounds with hcDAF12 agonist; HEK293 Gal4-LXR tk-luc reporter, luminescence, 24 h; normalized: DMSO 0%, positive control 100%; activation, % at 6.8 µM; 3,400 tested, under 10 active;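 active = mean percent activation of the reporter above a cutoff set as the average over tested compounds plus their standard deviation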
Target sequence (P55055 whole entry, looked up, the tested form may be a part): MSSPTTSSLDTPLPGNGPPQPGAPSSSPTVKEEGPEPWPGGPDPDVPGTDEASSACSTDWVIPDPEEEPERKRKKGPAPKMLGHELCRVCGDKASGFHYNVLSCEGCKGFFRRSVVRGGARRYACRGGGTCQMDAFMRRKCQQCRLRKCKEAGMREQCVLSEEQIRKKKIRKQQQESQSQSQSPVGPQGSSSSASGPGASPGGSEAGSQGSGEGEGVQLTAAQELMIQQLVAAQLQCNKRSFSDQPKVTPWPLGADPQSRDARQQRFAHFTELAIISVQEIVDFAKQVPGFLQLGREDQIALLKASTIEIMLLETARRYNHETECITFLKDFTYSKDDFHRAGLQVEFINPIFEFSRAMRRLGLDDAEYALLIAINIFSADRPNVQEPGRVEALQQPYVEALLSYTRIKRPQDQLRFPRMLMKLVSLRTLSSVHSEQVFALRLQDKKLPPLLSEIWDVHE
hcDAF12 conf: confirmation of H. contortus DAF-12 agonists | shares compounds with hcDAF12 agonist | HEK293 hcDAF-12 lit1-tk-luc reporter, luminescence; % of Δ7-dafachronic acid response | activation, % at 6.8 µM | actives 61% (n = 3,400) | AID 743032;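 active = mean activation across triplicate tests above the threshold derived from the earlier primary screen, cut at about 5.5% in these data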;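 note: 0% = DMSO only wells and 100% = 3 µM Δ7-dafachronic acid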
* hit, by the source's call.

How did COc1ccccc1NC(=O)/C=C\C(=O)O do in these assays?
hgDAF-12 ag: 0; hcDAF12 agonist: 7.3*; DAX1 inh-1: -1; DAX1 inh-2: 0; ssDAF12 agonist: 0; LXRb hcDAF ctr: 0; hcDAF12 conf: 0

Results for COC(=O)C[C@@H]1C[C@H]2c3cc(NC(=O)Nc4ccccc4F)ccc3O[C@H]2[C@@H](CO)O1 ?
hgDAF-12 ag: 2; hcDAF12 agonist: -2; DAX1 inh-2: 0; ssDAF12 agonist: 0

Results for Cc1nc(-c2ccc(NC(=O)c3ccccc3)cc2)cs1 ?
hgDAF-12 ag: 12*; hcDAF12 agonist: 6.7*; DAX1 inh-1: -2; DAX1 inh-2: 4.5*; ssDAF12 agonist: 1.2*; LXRb hcDAF ctr: 2; hcDAF12 conf: 8.0*

How did CN1C(c2ccccc2)CC2CN(c3ccccc3)C(=O)C21 (stereo not drawn) do in these assays?
hgDAF-12 ag: -5; hcDAF12 agonist: -3; DAX1 inh-2: -3; ssDAF12 agonist: -2

How did CCCCOCC1CN(CCCC)S(=O)(=O)c2c(Oc3ccc(OC)cc3)cccc2O1 (stereo not drawn) do in these assays?
hgDAF-12 ag: -2; hcDAF12 agonist: -2; DAX1 inh-2: 0; ssDAF12 agonist: -1

What do the screens show for `C=CCN1[C@H](C#N)[C@@H](c2ccccc2)[C@H]1CO`?
hgDAF-12 ag: -3; hcDAF12 agonist: -1; DAX1 inh-2: 1; ssDAF12 agonist: 0

What do the screens show for `Cc1cc(C)c(S(=O)(=O)NCCn2c(C)cc3ccccc32)c(C)c1`?
hgDAF-12 ag: 8; hcDAF12 agonist: 7.1*; DAX1 inh-1: 0; DAX1 inh-2: -1; ssDAF12 agonist: 1; LXRb hcDAF ctr: 0; hcDAF12 conf: 0

What do the screens show for `CCCCCCn1c(NCC)nc2c1c(=O)n(C)c(=O)n2C`?
hgDAF-12 ag: -6; hcDAF12 agonist: -3; DAX1 inh-1: -4; DAX1 inh-2: -2; ssDAF12 agonist: -2

How did Cc1ccsc1/C=N/NC(=O)c1ccccn1 do in these assays?
hgDAF-12 ag: 10; hcDAF12 agonist: 10*; DAX1 inh-1: 0; DAX1 inh-2: 3; ssDAF12 agonist: 0; LXRb hcDAF ctr: 1; hcDAF12 conf: 3

Results for O=C(NCc1ccccc1)[C@H]1CCCN1C(=O)[C@H]1CCCN1C(=O)c1ccc(OC(F)(F)F)cc1 ?
hgDAF-12 ag: -1; hcDAF12 agonist: -1; DAX1 inh-2: 0; ssDAF12 agonist: -2

Results for CN1C2=N[C@H](c3cccc(C(F)(F)F)c3)CC(=O)N2/C(=C\c2ccccc2)[C@H]1c1ccccc1 ?
hgDAF-12 ag: 1; hcDAF12 agonist: -2; ssDAF12 agonist: -2

What do the screens show for `Cc1ccsc1/C=N/NC(=O)C(O)c1ccccc1` (stereo not drawn)?
hgDAF-12 ag: 0; hcDAF12 agonist: 2; DAX1 inh-1: 1; DAX1 inh-2: 0; ssDAF12 agonist: -2

How did CSc1nc(O)c(/C=C2\C=Nc3ccccc32)[nH]1 do in these assays?
hgDAF-12 ag: 10; hcDAF12 agonist: 12*; DAX1 inh-1: 1; DAX1 inh-2: 1; ssDAF12 agonist: 0; LXRb hcDAF ctr: 0; hcDAF12 conf: 11*

What do the screens show for `CC(=O)CC[C@@H]1CC[C@]2(CCCN(C(=O)C(C)(C)C)C2)O1`?
hgDAF-12 ag: -2; hcDAF12 agonist: -1; DAX1 inh-2: 1; ssDAF12 agonist: 0

Results for CCCn1nnc2c(=O)oc3ccccc3c21 ?
hgDAF-12 ag: 4; hcDAF12 agonist: 2; DAX1 inh-1: 0; DAX1 inh-2: 0; ssDAF12 agonist: 0

What do the screens show for `c1ccc2sc(NCC3CCCO3)nc2c1` (stereo not drawn)?
hgDAF-12 ag: 10; hcDAF12 agonist: 8.2*; DAX1 inh-1: 4; DAX1 inh-2: 4.2*; ssDAF12 agonist: 0; LXRb hcDAF ctr: 1; hcDAF12 conf: 4

What do the screens show for `O=C(NC(=S)Nc1nc2c(s1)CCCC2)c1ccccc1`?
hgDAF-12 ag: 11*; hcDAF12 agonist: 12*; DAX1 inh-1: 1; DAX1 inh-2: 2; ssDAF12 agonist: 1.0*; LXRb hcDAF ctr: 2; hcDAF12 conf: 16*

How did COc1cccc(CNC(=O)[C@H]2CCCN2C(=O)[C@H]2CCCN2C(=O)c2cccc(OC)c2)c1 do in these assays?
hgDAF-12 ag: 0; hcDAF12 agonist: -1; DAX1 inh-2: 0; ssDAF12 agonist: -1

Results for COc1ccc2ccccc2c1C=Nn1c(-c2cc(-c3ccccc3)n[nH]2)n[nH]c1=S ?
hgDAF-12 ag: 0; hcDAF12 agonist: -1; DAX1 inh-2: 0; ssDAF12 agonist: 0

What do the screens show for `CCCCn1c(O)c2n(c1=O)Cc1ccccc1N=C2c1ccc(C)cc1`?
hgDAF-12 ag: 0; hcDAF12 agonist: 7.3*; DAX1 inh-2: 1; ssDAF12 agonist: 0; LXRb hcDAF ctr: 0; hcDAF12 conf: 4

Results for Cc1cc(NC(=O)CSc2nc3c(C)cccc3cc2C#N)no1 ?
hgDAF-12 ag: 0; hcDAF12 agonist: -1; DAX1 inh-1: 0; DAX1 inh-2: 0; ssDAF12 agonist: 0

What do the screens show for `O=C(N/N=C/c1c[nH]c2ccccc12)c1sc2ccccc2c1Cl`?
hgDAF-12 ag: 7; hcDAF12 agonist: 9.1*; DAX1 inh-1: 1; DAX1 inh-2: 0; ssDAF12 agonist: 0; LXRb hcDAF ctr: 0; hcDAF12 conf: 4

How did COc1cnc(-c2ccccn2)[nH]c1=O do in these assays?
hgDAF-12 ag: -1; hcDAF12 agonist: -1; DAX1 inh-1: 0; DAX1 inh-2: 1; ssDAF12 agonist: -1

Results for NS(=O)(=O)c1ccc(CCNc2nc3c(-c4cccc(F)c4)nnn3c3ccccc23)cc1 ?
hgDAF-12 ag: 0; hcDAF12 agonist: 7.1*; DAX1 inh-1: 2; DAX1 inh-2: 0; ssDAF12 agonist: 1.3*; LXRb hcDAF ctr: -1; hcDAF12 conf: 1

What do the screens show for `c1ccc(-n2nnc3c(N4CCOCC4)ncnc32)cc1`?
hgDAF-12 ag: 7; hcDAF12 agonist: 7.2*; DAX1 inh-1: -2; DAX1 inh-2: 2; ssDAF12 agonist: 0; LXRb hcDAF ctr: 1; hcDAF12 conf: 6.3*

How did O=C(Nc1nc(-c2cccc(Br)c2)cs1)Oc1ccccc1 do in these assays?
hgDAF-12 ag: 4; hcDAF12 agonist: 4; DAX1 inh-1: 1; DAX1 inh-2: 0; ssDAF12 agonist: -1

What do the screens show for `CCC(=O)NNc1ncnc2ccccc12`?
hgDAF-12 ag: -1; hcDAF12 agonist: 6.9*; DAX1 inh-1: 1; DAX1 inh-2: 0; ssDAF12 agonist: 0; LXRb hcDAF ctr: 0; hcDAF12 conf: 5

Bioassay records: PubChem, The Scripps Research Institute Molecular Screening Center
